# Assay results taken from ChEMBL document CHEMBL1961873, “Compounds: GSK PKIS; Assays: Nanosyn kinase panel” (2012).
# How the values were obtained:
# [1] = target: 5'-AMP-activated protein kinase catalytic subunit alpha-2 (Homo sapiens) (UniProt P54646); settings: at 1 µM
# [2] = target: T1, NUAK family SNF1-like kinase 1 (Homo sapiens) (UniProt O60285); settings: at 0.1 µM
# T1 sequence (whole entry): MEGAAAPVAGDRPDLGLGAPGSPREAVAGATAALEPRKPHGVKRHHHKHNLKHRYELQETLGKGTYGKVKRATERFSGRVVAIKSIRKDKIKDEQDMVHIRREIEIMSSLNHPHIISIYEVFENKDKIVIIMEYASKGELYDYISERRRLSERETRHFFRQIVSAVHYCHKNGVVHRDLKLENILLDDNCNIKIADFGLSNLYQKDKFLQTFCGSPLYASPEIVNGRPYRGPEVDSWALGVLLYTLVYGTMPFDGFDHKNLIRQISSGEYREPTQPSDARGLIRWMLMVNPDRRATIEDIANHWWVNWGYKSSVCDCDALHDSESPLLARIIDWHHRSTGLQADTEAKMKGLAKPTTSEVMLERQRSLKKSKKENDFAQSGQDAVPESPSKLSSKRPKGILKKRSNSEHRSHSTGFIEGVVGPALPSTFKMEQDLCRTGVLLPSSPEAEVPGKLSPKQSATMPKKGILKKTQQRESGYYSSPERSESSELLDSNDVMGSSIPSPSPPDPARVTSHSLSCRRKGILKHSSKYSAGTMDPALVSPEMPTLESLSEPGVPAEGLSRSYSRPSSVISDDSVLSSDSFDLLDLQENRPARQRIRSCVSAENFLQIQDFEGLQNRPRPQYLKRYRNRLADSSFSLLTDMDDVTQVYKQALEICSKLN
# [3] = target: T1, NUAK family SNF1-like kinase 1 (Homo sapiens); settings: at 1 µM
# [4] = target: T2, Serine/threonine-protein kinase BRSK1 (Homo sapiens) (UniProt Q8TDC3); settings: at 0.1 µM
# T2 sequence (whole entry): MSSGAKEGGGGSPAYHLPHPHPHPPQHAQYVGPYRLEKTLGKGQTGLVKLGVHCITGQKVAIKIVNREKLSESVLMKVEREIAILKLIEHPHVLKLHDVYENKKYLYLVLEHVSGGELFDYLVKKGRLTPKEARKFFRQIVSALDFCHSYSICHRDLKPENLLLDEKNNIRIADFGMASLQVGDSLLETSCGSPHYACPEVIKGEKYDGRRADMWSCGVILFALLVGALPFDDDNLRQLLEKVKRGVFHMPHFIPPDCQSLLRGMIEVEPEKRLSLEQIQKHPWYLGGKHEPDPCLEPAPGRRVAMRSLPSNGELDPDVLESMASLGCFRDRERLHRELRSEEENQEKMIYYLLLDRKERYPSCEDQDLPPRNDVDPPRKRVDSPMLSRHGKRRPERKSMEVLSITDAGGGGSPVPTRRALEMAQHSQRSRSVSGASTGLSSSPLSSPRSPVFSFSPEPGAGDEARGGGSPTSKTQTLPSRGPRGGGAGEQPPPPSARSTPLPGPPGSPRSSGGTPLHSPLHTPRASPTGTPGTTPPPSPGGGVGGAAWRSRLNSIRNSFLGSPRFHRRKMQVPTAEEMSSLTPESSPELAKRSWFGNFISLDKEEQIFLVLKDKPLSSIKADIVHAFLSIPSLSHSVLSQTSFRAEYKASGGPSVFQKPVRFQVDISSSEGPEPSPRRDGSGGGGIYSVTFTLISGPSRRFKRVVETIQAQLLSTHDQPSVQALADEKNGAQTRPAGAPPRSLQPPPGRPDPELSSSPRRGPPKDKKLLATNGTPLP
# [5] = target: T2, Serine/threonine-protein kinase BRSK1 (Homo sapiens); settings: at 1 µM
# [6] = target: T3, Serine/threonine-protein kinase BRSK2 (Homo sapiens) (UniProt Q8IWQ3); settings: at 0.1 µM
# T3 sequence (whole entry): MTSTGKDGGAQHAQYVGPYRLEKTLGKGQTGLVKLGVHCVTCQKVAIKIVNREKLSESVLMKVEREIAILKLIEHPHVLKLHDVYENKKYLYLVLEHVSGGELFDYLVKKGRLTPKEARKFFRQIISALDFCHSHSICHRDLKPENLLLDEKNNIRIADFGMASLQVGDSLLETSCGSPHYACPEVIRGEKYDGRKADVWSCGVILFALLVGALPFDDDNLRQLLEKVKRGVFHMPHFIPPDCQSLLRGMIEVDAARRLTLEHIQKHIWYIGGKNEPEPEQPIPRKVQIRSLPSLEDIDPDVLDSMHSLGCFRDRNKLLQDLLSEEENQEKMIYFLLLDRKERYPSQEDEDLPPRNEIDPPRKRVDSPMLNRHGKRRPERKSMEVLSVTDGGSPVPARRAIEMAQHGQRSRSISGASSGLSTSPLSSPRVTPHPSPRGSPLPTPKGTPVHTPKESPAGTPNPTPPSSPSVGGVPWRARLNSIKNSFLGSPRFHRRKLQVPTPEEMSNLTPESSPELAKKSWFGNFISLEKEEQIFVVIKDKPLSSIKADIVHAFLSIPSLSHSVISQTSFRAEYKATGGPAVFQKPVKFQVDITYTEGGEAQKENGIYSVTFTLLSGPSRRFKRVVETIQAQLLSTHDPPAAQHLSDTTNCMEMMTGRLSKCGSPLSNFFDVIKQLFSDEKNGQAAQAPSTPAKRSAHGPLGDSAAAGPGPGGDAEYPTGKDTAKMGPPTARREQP
# [7] = target: T3, Serine/threonine-protein kinase BRSK2 (Homo sapiens); settings: at 1 µM
# [8] = target: Calcium/calmodulin-dependent protein kinase type 1D (Homo sapiens) (UniProt Q8IU85); settings: at 0.1 µM
# [9] = target: Calcium/calmodulin-dependent protein kinase type 1D (Homo sapiens) (UniProt Q8IU85); settings: at 1 µM
# [10] = target: Calcium/calmodulin-dependent protein kinase type II subunit alpha (Homo sapiens) (UniProt Q9UQM7); settings: at 0.1 µM
# [11] = target: Calcium/calmodulin-dependent protein kinase type II subunit alpha (Homo sapiens) (UniProt Q9UQM7); settings: at 1 µM
# [12] = target: Calcium/calmodulin-dependent protein kinase type II subunit delta (Homo sapiens) (UniProt Q13557); settings: at 0.1 µM
# [13] = target: Calcium/calmodulin-dependent protein kinase type II subunit delta (Homo sapiens) (UniProt Q13557); settings: at 1 µM
# [14] = target: T4, Calcium/calmodulin-dependent protein kinase type IV (Homo sapiens) (UniProt Q16566); settings: at 0.1 µM
# T4 sequence (whole entry): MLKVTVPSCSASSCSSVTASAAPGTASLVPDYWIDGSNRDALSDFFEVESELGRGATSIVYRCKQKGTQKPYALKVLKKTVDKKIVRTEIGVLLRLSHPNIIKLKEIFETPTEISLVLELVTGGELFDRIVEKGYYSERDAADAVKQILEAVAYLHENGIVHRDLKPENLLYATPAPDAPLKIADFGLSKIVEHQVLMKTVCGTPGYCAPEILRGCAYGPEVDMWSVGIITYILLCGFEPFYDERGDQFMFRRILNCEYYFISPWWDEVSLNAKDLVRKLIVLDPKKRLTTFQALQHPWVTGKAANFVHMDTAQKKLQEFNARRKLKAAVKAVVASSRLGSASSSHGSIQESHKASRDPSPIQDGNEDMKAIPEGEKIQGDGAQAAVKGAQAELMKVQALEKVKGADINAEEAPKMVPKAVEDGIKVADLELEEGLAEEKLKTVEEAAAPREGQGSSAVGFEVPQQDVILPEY
# [15] = target: T4, Calcium/calmodulin-dependent protein kinase type IV (Homo sapiens); settings: at 1 µM
# [16] = target: T5, Serine/threonine-protein kinase Chk1 (Homo sapiens) (UniProt O14757); settings: at 0.1 µM
# T5 sequence (whole entry): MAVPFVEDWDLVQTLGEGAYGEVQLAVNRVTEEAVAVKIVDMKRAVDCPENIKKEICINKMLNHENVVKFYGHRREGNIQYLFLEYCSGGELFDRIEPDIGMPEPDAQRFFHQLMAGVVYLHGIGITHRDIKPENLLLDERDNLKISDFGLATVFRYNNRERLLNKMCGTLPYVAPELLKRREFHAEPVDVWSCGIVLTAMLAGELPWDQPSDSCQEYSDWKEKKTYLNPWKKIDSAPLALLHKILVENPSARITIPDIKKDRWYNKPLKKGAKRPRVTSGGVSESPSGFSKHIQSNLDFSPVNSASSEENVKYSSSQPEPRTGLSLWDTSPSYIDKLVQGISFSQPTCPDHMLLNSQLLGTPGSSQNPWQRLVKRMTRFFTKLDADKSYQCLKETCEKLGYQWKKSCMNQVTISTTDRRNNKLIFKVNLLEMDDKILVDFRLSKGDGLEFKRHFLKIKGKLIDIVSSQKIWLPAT
# [17] = target: T5, Serine/threonine-protein kinase Chk1 (Homo sapiens); settings: at 1 µM
# [18] = target: Serine/threonine-protein kinase Chk2 (Homo sapiens) (UniProt O96017); settings: at 0.1 µM
# [19] = target: Serine/threonine-protein kinase Chk2 (Homo sapiens) (UniProt O96017); settings: at 1 µM
# [20] = target: Death-associated protein kinase 1 (Homo sapiens) (UniProt P53355); settings: at 0.1 µM;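 note: reported figure is the mean inhibition of DAPK1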
# Chain of Death-associated protein kinase 1 (Homo sapiens) (P53355 whole entry, looked up): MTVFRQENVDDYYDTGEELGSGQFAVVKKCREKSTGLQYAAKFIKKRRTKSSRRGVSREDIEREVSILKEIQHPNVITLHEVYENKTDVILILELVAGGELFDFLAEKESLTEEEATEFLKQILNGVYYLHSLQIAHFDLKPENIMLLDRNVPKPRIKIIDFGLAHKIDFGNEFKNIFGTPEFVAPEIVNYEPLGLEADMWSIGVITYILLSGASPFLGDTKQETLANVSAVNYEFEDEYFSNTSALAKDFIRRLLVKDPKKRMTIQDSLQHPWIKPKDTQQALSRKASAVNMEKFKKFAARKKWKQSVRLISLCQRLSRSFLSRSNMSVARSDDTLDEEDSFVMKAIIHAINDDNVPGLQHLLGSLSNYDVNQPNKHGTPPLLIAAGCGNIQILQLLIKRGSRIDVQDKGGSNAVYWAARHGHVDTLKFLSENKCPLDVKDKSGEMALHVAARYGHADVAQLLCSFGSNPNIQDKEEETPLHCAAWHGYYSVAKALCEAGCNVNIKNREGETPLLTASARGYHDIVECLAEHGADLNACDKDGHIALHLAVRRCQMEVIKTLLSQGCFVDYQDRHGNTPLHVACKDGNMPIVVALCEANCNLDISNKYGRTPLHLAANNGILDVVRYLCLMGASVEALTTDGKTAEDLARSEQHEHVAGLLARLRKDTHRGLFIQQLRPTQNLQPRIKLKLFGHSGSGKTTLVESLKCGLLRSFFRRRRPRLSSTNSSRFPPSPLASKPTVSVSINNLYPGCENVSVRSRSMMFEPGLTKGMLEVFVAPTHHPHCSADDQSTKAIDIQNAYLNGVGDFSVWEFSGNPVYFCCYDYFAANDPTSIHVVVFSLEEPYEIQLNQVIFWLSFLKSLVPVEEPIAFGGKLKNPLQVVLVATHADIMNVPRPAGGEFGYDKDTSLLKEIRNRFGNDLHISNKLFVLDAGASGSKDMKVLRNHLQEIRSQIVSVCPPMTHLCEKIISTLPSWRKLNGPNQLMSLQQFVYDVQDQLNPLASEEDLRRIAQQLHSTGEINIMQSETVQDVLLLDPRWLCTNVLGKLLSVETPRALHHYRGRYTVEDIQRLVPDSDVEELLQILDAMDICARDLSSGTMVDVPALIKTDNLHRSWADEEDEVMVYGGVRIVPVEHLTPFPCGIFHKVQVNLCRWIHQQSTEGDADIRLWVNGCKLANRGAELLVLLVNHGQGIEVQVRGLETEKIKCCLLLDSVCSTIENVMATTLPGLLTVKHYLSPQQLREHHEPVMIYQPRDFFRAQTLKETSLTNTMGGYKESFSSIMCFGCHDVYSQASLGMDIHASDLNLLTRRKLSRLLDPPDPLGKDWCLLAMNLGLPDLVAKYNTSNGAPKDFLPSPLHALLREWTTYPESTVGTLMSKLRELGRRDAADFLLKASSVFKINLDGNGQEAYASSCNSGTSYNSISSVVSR
# Chain of Serine/threonine-protein kinase Chk2 (Homo sapiens) (O96017 whole entry): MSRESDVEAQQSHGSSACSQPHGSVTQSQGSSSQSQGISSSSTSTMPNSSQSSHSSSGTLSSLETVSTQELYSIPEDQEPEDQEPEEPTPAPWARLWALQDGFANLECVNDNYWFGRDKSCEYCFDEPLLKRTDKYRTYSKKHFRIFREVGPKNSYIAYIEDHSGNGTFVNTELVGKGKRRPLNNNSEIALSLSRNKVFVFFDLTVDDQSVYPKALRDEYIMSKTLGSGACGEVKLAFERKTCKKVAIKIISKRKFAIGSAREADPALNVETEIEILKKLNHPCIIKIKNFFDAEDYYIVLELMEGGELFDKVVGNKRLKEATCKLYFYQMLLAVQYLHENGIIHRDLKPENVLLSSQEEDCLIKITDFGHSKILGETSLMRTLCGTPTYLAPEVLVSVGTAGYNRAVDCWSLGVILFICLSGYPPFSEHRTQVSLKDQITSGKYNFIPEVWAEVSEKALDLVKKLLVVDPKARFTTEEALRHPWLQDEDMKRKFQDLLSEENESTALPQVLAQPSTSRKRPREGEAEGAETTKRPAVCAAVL
# Chain of 5'-AMP-activated protein kinase catalytic subunit alpha-2 (Homo sapiens) (P54646 whole entry, looked up): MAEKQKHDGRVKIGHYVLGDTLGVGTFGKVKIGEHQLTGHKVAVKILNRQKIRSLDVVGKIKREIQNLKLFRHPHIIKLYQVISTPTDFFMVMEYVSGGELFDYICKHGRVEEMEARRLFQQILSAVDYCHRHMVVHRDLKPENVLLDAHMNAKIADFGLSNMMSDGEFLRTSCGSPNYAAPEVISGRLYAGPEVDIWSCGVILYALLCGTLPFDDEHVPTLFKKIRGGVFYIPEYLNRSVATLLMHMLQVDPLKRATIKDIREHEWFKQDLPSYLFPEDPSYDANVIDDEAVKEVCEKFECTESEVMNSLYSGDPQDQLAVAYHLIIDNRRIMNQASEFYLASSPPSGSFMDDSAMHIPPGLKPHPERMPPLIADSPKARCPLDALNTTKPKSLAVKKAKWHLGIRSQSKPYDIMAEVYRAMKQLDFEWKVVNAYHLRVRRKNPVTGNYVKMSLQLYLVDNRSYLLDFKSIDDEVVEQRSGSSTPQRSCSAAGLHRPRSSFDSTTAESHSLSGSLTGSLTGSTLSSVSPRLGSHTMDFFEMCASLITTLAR
# Chain of Calcium/calmodulin-dependent protein kinase type 1D (Homo sapiens) (Q8IU85 whole entry, looked up): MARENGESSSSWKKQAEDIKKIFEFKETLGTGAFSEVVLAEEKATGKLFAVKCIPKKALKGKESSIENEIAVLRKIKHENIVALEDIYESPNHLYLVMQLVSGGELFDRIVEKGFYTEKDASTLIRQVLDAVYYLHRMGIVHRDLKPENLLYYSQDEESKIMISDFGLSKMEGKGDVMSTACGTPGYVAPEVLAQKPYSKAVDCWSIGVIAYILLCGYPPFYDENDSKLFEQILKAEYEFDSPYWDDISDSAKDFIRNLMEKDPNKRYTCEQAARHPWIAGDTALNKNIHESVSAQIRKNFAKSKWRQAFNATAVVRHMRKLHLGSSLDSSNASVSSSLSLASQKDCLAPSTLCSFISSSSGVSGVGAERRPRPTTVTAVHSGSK
# Chain of Calcium/calmodulin-dependent protein kinase type II subunit alpha (Homo sapiens) (Q9UQM7 whole entry): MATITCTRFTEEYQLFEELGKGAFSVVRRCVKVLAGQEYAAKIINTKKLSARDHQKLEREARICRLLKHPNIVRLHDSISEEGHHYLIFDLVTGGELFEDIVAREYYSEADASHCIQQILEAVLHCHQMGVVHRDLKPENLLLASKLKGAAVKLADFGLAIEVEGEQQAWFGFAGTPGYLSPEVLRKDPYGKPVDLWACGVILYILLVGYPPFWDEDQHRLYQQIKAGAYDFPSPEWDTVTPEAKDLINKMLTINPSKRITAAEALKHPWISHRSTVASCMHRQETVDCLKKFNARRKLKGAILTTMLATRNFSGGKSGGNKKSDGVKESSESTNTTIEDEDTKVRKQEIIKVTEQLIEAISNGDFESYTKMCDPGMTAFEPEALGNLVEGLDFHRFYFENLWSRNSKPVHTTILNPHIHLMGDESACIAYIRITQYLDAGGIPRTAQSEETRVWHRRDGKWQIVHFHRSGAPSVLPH
# Chain of Calcium/calmodulin-dependent protein kinase type II subunit delta (Homo sapiens) (Q13557 whole entry): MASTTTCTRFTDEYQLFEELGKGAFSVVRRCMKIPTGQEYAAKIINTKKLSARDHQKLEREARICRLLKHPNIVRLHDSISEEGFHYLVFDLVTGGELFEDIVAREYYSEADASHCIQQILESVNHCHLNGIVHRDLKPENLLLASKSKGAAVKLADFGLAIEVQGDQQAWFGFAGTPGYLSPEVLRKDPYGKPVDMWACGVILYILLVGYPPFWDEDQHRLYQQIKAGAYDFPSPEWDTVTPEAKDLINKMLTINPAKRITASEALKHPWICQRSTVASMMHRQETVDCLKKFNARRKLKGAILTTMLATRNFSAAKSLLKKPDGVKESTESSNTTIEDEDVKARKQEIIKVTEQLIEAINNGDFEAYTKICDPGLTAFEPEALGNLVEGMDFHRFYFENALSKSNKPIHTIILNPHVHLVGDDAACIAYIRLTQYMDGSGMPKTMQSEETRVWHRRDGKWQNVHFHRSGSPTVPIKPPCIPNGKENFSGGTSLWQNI
SMILES,inhibition [1],inhibition [2],inhibition [3],inhibition [4],inhibition [5],inhibition [6],inhibition [7],inhibition [8],inhibition [9],inhibition [10],inhibition [11],inhibition [12],inhibition [13],inhibition [14],inhibition [15],inhibition [16],inhibition [17],inhibition [18],inhibition [19],inhibition [20]
Cc1c2ccc(N(C)c3ccnc(Nc4cccc(S(N)(=O)=O)c4)n3)cc2nn1C,5.34%,10.9%,46.2%,3.47%,3.4%,1.95%,2.47%,0.58%,2.6%,3.49%,4.44%,4.36%,5.37%,0.12%,0.2%,3.06%,4.57%,3.17%,7.22%,2.95%
COC(=O)Nc1nc2ccc(Oc3ccc(NC(=O)Nc4cc(C(F)(F)F)ccc4F)cc3)cc2s1,1.67%,-0.54%,-3.55%,-0.58%,0.34%,-0.27%,0.24%,0.5%,2.93%,-0.9%,0.75%,0.25%,1.63%,0.98%,2.48%,-6.7%,0.48%,-0.62%,-0.04%,-0.48%
Cc1ccc(-c2cc3c(NC(=O)C4CC4)ncnc3o2)cc1,5.09%,2.09%,6.68%,2.59%,4.69%,2.82%,4.69%,0.92%,1.61%,4.04%,4.25%,3.37%,3.7%,-0.74%,30.3%,-0.37%,3.47%,2.56%,5.07%,3.63%
